The record followed here is PubChem BioAssay (NCI).

Structures are written as SMILES. The panel holds about 83,000 compounds, 20% with a hit somewhere; the sample as a whole holds those more often.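 Single-concentration screen, 48 h exposure, 96-well plates. Endpoint: percent growth. Below 10 = active.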 Unmarked numbers belong to inactive results. Calls of active or inactive are those of the source.

Test systems include HCT-15 colon; HT29 colon; SNB-75 CNS; SNB-19 CNS; PC-3 prostate; SK-MEL-5 melanoma; UACC-62 melanoma; LOX IMVI melanoma; SK-MEL-28 melanoma; U251 CNS.
Common to all, as to assay: NCI-60 one-dose screen, 48 h (100 = growth as untreated, 0 = no growth, -100 = all killed)
Conditions in all cases: 10 µM unless noted

In the case of `CC1(C)CC[C@]2(C(=O)Nc3ccccn3)CC[C@]3(C)C(=CC[C@@H]4[C@@]5(C)C/C(=C/c6cccnc6)C(=O)C(C)(C)[C@@H]5CC[C@]43C)[C@H]2C1`, the growth in the assay on HCT-15 colon is 18.9%; in the assay on HT29 colon, 25.1%; in the assay with SNB-75 CNS, 45.2%; in the assay on SNB-19 CNS, 63.8%; with PC-3 prostate, 19.9%; in the assay on SK-MEL-5 melanoma, -14.8% (active). The growth was 34.1% in the assay with UACC-62 melanoma, 14.9% in the assay with LOX IMVI melanoma and 48.2% in the assay on SK-MEL-28 melanoma.

As to `O=C1/C(=C/c2cn(-c3ccccc3)nc2-c2ccccc2)SC(=S)N1CCc1ccccc1`, the growth in the assay with HCT-15 colon is 106%; in the assay with HT29 colon, 104%; in the assay on SNB-75 CNS, 71.9%; with SNB-19 CNS it was 99%; with PC-3 prostate it was 100%; in the assay on SK-MEL-5 melanoma, 101%. Moreover, the results for the growth in the assay with UACC-62 melanoma, in the assay on LOX IMVI melanoma and in the assay on SK-MEL-28 melanoma were 98%, 99.3% and 118%, respectively.

In the case of `COc1cccc(-c2nc3sccn3c2-c2ccnc(NCCCNS(=O)(=O)c3cccc(F)c3)c2)c1`, the growth in the assay on HCT-15 colon was 13.7%; in the assay with HT29 colon, 38.7%; with SNB-75 CNS, 29.3%; with SNB-19 CNS, 55%; in the assay with PC-3 prostate, 13.6%; in the assay with SK-MEL-5 melanoma, -31.2% (active). Also, the growth in the assay with UACC-62 melanoma is -32.7% (active); in the assay with LOX IMVI melanoma, 23.7%; in the assay with SK-MEL-28 melanoma, 42.6%.

On to `O=C1NC(=S)NC(=O)C1CC(=O)n1c(-c2ccccc2)nc2ccccc21`, for which the growth in the assay with HCT-15 colon is 94.3%; with HT29 colon, 106%; in the assay on SNB-75 CNS, 66.5%; with SNB-19 CNS, 94.8%; in the assay on PC-3 prostate it was 97.7%; in the assay with SK-MEL-5 melanoma it was 98.5%. Besides, the figures for the growth in the assay on UACC-62 melanoma, in the assay with LOX IMVI melanoma and with SK-MEL-28 melanoma were 94.9%, 88.7% and 112%, respectively.

With `O=c1nc2oc3ccc4ccccc4c3cc-2s1`, the growth in the assay on HCT-15 colon was 32.4%; with HT29 colon, 15.2%; with SNB-75 CNS it was -16.1% (active); in the assay with SNB-19 CNS, 31.9%; in the assay with U251 CNS, 12.5%; in the assay with UACC-62 melanoma it was 37.6%. The growth was 33.5% with LOX IMVI melanoma and 56.7% in the assay on SK-MEL-28 melanoma.

On to `Cn1c(=O)c2c(nc3n(-c4ccc(Cl)cc4Cl)c(Sc4nc(-c5ccccc5)c(C#N)c(=O)[nH]4)cn23)n(C)c1=O`, for which the growth was 63.1% in the assay on HCT-15 colon; 57.1% with HT29 colon; -5.62% (active) with SNB-75 CNS; 24.7% in the assay with SNB-19 CNS; 75.7% with PC-3 prostate; 90.4% in the assay on SK-MEL-5 melanoma. Moreover, the results for the growth in the assay on UACC-62 melanoma, in the assay on LOX IMVI melanoma and in the assay on SK-MEL-28 melanoma were 63.2%, 33.5% and 87.8%, respectively.

In the case of `COc1cc(CNc2oc(-c3ccccc3)c(-c3ccccc3)c2C#N)cc(CN2CCN(C)CC2)c1O`, the growth in the assay on HCT-15 colon was -55.9% (active); in the assay with HT29 colon, 5.27% (active); with SNB-75 CNS it was 52.4%; in the assay with SNB-19 CNS, 83.3%; in the assay with PC-3 prostate, 57.6%; in the assay with SK-MEL-5 melanoma, 49.8%. Besides, the growth is 91.1% with UACC-62 melanoma, -74.6% (active) in the assay with LOX IMVI melanoma and -38.4% (active) in the assay with SK-MEL-28 melanoma.

Take `COc1ccc(NC2=C(Sc3nc(C)cc(C)n3)C(=O)N(Cc3ccccc3)C2=O)cc1Cl`: the growth in the assay with HCT-15 colon is 73.8% [30 µM]; in the assay on HT29 colon it was 60.1% [30 µM]; in the assay on SNB-75 CNS, 84.4% [30 µM]; with SNB-19 CNS, 95.4% [30 µM]; in the assay on U251 CNS, 86.9% [30 µM]; with UACC-62 melanoma, 71.5% [30 µM]. Moreover, the figures for the growth in the assay with LOX IMVI melanoma and in the assay with SK-MEL-28 melanoma were 93.2% [30 µM] and 103% [30 µM], respectively.

As for `CON1C(=O)CC[C@]2(C)[C@H]3CC[C@@H]4C([C@@]5(C)CCC(=O)O5)CC[C@@]4(C)[C@]3(C)CC[C@H]2C1(C)C` (stereo partly drawn), the growth was 99.8% in the assay on HCT-15 colon; 94.6% in the assay on HT29 colon; 71.5% in the assay with SNB-75 CNS; 96.5% with SNB-19 CNS; 87.4% in the assay with PC-3 prostate; 98.4% with SK-MEL-5 melanoma. Further, the growth in the assay on UACC-62 melanoma is 87.2%; in the assay with LOX IMVI melanoma it was 95.1%; with SK-MEL-28 melanoma, 107%.

On to `CSc1nc(-c2cccc(NC(=O)CCl)c2)c(C#N)c(=O)n1C`, for which the growth with HCT-15 colon is 11%; in the assay with HT29 colon, -33.7% (active); in the assay on SNB-75 CNS, 54%; in the assay with SNB-19 CNS it was 86.6%; in the assay with PC-3 prostate, 77.5%; with SK-MEL-5 melanoma it was 79.4%. Also, the growth in the assay with UACC-62 melanoma was 60.4%; in the assay on LOX IMVI melanoma, -91.6% (active); with SK-MEL-28 melanoma it was 87.3%.

Consider `COc1cc2nc(N3CCCC3)nc(NCc3ccccc3)c2cc1OC`, for which the growth in the assay with HCT-15 colon is 6.07% (active); in the assay on HT29 colon, 18.7%; in the assay on SNB-75 CNS it was 69.1%; with SNB-19 CNS, 95.6%; with PC-3 prostate, 67.2%; in the assay on SK-MEL-5 melanoma, 67.8%. In addition, the values for the growth in the assay on UACC-62 melanoma, in the assay with LOX IMVI melanoma and in the assay with SK-MEL-28 melanoma were 97.3%, 10% and 57%, respectively.

For the molecule `COc1cc2nc(N3CCCC3)nc(Nc3ccccc3)c2cc1OC`, the growth is -42.6% (active) in the assay on HCT-15 colon; -71% (active) in the assay on HT29 colon; 99.5% with SNB-75 CNS; 49.9% in the assay with SNB-19 CNS; 29.4% in the assay with PC-3 prostate; -97.8% (active) in the assay with SK-MEL-5 melanoma. The results for the growth in the assay with UACC-62 melanoma, with LOX IMVI melanoma and in the assay on SK-MEL-28 melanoma were -76.1% (active), -92.6% (active) and -91.3% (active), respectively.

As for `C#CCOc1ccc2ncnc(N3CCN(C(=O)CCl)CC3)c2c1`, the growth with HCT-15 colon was 58.8% [8.25 µM]; in the assay with HT29 colon, 71.7% [8.25 µM]; with SNB-75 CNS it was 101% [8.25 µM]; in the assay on SNB-19 CNS, 95.9% [8.25 µM]; with U251 CNS, 91.2% [8.25 µM]; with LOX IMVI melanoma it was 47.4% [8.25 µM]. Besides, in the assay on SK-MEL-28 melanoma, the growth is 98.4% [8.25 µM].

Consider `O=C(COc1cccc(/C=C2\CSc3ccccc3C2=O)c1)Nc1nccs1`, for which the growth is 75.5% in the assay on HCT-15 colon; 15.9% with HT29 colon; 22.2% in the assay on SNB-75 CNS; 79.5% with SNB-19 CNS; 41.8% in the assay on U251 CNS; 64.1% in the assay on UACC-62 melanoma. The growth in the assay with LOX IMVI melanoma was -100% (active); in the assay with SK-MEL-28 melanoma, -0.13% (active).

Take `CCOC(=O)c1csc(NC(=O)COc2cccc(/C=C3\CSc4ccccc4C3=O)c2)n1`: the growth in the assay on HCT-15 colon was 89%; in the assay with HT29 colon, -34.2% (active); in the assay with SNB-75 CNS, -33.7% (active); in the assay on SNB-19 CNS, 81.3%; in the assay with U251 CNS, -54.2% (active); in the assay with LOX IMVI melanoma it was -93.9% (active). In the assay with SK-MEL-28 melanoma, the growth is 89.3%.
